Screening data as filed in PubChem BioAssay.
Eya2 phos inh – inhibitors of human Eya2 phosphatase activity | O00167 | recombinant Eya2, OMFP fluorescence dephosphorylation (OMFP is methylfluorescein phosphate) | Potency, µM (titrated, usually from 76.9 µM), inactives show at the top dose activity, negative = inhibition, actives largely listed as inhibitors | hit rate 0.006% among 330,000; further: on the % scale 0 is the no-effect control and ±100 the full control effect
Target sequence (O00167 whole entry, looked up): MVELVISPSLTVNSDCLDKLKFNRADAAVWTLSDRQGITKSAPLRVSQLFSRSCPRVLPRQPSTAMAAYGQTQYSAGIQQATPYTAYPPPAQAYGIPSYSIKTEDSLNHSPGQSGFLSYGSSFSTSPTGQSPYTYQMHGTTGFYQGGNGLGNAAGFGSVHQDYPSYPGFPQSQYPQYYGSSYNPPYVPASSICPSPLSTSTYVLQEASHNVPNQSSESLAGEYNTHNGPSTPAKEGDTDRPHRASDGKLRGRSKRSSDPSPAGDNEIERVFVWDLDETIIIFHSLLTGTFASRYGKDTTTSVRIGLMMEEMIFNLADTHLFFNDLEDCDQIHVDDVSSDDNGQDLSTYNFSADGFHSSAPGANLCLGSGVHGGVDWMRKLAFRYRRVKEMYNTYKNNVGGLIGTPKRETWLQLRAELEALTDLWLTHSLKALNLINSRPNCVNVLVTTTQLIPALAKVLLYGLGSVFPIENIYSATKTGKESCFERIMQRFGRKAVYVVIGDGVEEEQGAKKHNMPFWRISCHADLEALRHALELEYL
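Eya2 (0.2 uM) preincubated 10 min at ambient with compound, then OMFP substrate added at 50 uM; 10 min reaction in 50 mM HEPES pH 7.5, 50 mM NaCl, 5 uM MgCl2, 0.05% BSA, 1 mM DTT. Fluorescence read at Ex 485/Em 525 nm.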
ClpP mod – qHTS Assay for Activators of ClpP | purified B. subtilis ClpP, FRET peptide cleavage, 20 min | hit rate 1.9% among 340,000 | ATP-dependent Clp protease proteolytic subunit (Bacillus subtilis (strain 168)), P80244 | AID 651965, 2013 | Potency, µM (top dose mostly 57.5 µM), for the others: at the highest dose activity change, negative = active; active means well fitted falling curve with a large enough effect; inconclusive means small, poorly fitted or top-dose-only effect; inactive means no such curve, though single readings can be large or run the other way; further: the source files actives as falling curves though it sought activators and does not explain the sign; nearly all actives have a fitted effect of over 65% in size
Target sequence (P80244 whole entry, looked up): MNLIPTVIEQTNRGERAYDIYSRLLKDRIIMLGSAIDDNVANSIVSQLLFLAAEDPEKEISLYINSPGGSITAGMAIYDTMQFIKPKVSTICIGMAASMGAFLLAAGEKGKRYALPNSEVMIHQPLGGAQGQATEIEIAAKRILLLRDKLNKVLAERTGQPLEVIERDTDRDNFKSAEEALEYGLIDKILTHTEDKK
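Buffer: 100 mM Tris/HCl pH8, 100 mM KCl, 0.05% low protease BSA, 2.5% glycerol, 0.01% Tween-20. ClpP 10 microg/mL final; 20 min RT; delta FRET normalized to ADEP and DMSO controls.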
USP2a inh – blocks human ubiquitin-specific protease USP2a. O75604. USP2 core, Ub-CHOP2 coupled fluorogenic reporter, 485/531. Potency, µM (titrated, usually from 38.3 µM), for inactives: top-dose activity change, negative = inhibition, actives largely listed as inhibitors. hit rate 0.01% among 330,000. AID 463254;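 further: plate controls were DMSO wells for no effect and full inhibition by NEM control for full effect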
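USP2 core (10nM final) preincubated 30min RT with compound in 20mM Tris-HCl pH 8.0, 2mM CaCl2, 2mM beta-mercaptoethanol, 0.05% CHAPS; 25nM Ub-CHOP2 plus 25nM reporter substrate added, fluorescence (Ex485/Em531) read after 60min.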
GALK inh – inhibitors of human galactokinase | P51570 | Potency, µM (highest dose often 57.5 µM), for inactives: at the highest dose activity change, negative = inhibition, hits mostly inhibitors | AID 1868 | Purified GALK, Kinase-Glo residual ATP luminescence | hit rate 0.007% among 270,000; further: on the % scale 0 is the no-effect control and ±100 the full control effect
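5 nM enzyme, 35 uM ATP, 100 uM galactose, 20 mM HEPES pH8.0, 5 mM MgCl2; 1 h RT; residual ATP by Kinase-Glo Plus luminescence, qHTS format.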
Active calls of the source: *; ? = inconclusive; · = no result given; ! = not confirmed by another sample; [ ] = remark or other dose. The sample as a whole holds a higher share of hits than the screen did. Unless noted, the call rests on the fitted dose curve; in most records, active means well fitted inhibition curve with a large enough effect; inconclusive means small, poorly fitted or top-dose-only effect, or effect the other way; inactive means flat fitted curve, though single readings scatter. Potency means the concentration at half of the fitted maximal effect.

SMILES	Eya2 phos inh	ClpP mod	USP2a inh	GALK inh
Cc1nc2c(C(=O)NCc3cccs3)cnn2c(C)c1Cc1ccccc1	-12.0%	·	-0.7%	-3.6%
O=C(Nc1ccccn1)c1ccc(Br)c(S(=O)(=O)N2CCCCC2)c1	-17.1%	12.6µM*	1.8%	-0.2%
O=C(c1ccc(Cl)cc1)c1cnc(-c2ccccc2)s1	1.2%	20µM*	0.4%	1.4%
Cn1c(=O)c2[nH]c(Nc3ccccc3)nc2n(C)c1=O	5.3%	-0.4%	1.9%	-0.3%
N=C1C(c2nc3ccccc3[nH]2)=C(O)CN1c1ccc(F)cc1	19.7%	?	1.5%	1.6%
Cc1cccc(-n2ccnc2SCC(=O)O)c1C	-2.9%	10µM*	2.3%	-0.1%
OCCOCCNc1ncnc2sc(-c3ccccc3)cc12	13.8%	31.6µM*	1.6%	-0.1%
Cc1cccc(N2C(=O)N(c3ccccc3C)C3CS(=O)(=O)CC32)c1 (stereo not given)	·	28.2µM*	·	3.1%
CCn1c2ccccc2c2cc(/C=N/NC(=O)c3ccccc3C)ccc21	-7.8%	12.6µM*	2.9%	-1.3%
Cc1nn(C)c2c1c(-c1ccccc1)cc(=O)n2Cc1c(F)cccc1Cl	·	-28.5%	·	·
CC(C)C1N=C2c3ccccc3N=C(SCC(=O)NCc3ccc(Cl)cc3)N2C1=O (stereo not given)	·	4.1%	·	·
COC(=O)c1sc2ccccc2c1-n1cccc1C(=O)C(=O)Nc1ccc(C)cc1	11.0%	-0.8%	-8.8%	4.2%
Cc1noc(Cn2c(=O)c3cc4c(cc3n(CC(=O)Nc3ccc(C(C)C)cc3)c2=O)OCO4)n1	·	35.5µM*	·	·
CCC(C)c1ccc(S(=O)(=O)N2CCN(C(=O)COc3ccc4c(C)cc(=O)oc4c3)CC2)cc1 (stereo not given)	-4.4%	?	5.6%	1.7%
COc1cc(OC)c(NC(=O)C(C)n2c(=O)cc(-c3ccccc3)c3c(C)nn(C)c32)cc1Cl (stereo not given)	·	31.6µM*	·	·
CCOC(=O)N1CCc2cc(OC)c(OC)c3c2c1cc1cc(OC)c(OC)cc13	·	28.2µM*	·	·
CCOc1ccc(S(=O)(=O)NCCC(=O)NCCc2ccc(C(C)C)cc2)cc1	9.6%	-1.4%	-0.9%	·
O=C1c2ccccc2NC(c2cccc([N+](=O)[O-])c2)N1CCc1ccccc1 (stereo not given)	-0.7%	·	-4.2%	-0.9%
COc1ccc(-c2csc(N(CCCN(C)C)C(=O)c3ccccc3C)n2)cc1	50.1µM*	·	-25.0%	-6.1%
COc1ccc(-c2ccc3nnc(SCC(=O)NCC4CCCO4)n3n2)cc1 (stereo not given)	-6.5%	?	-4.9%	·
c1ccc2c(-c3nc4ccccc4[nH]3)cccc2c1	·	4.7%	·	·
Cc1ccccc1Cn1c(CN2CCC(C(=O)NCCc3ccccc3)CC2)cc2ccccc21	·	-9.0%	·	·
Cc1cccnc1NCC(O)COc1ccccc1 (stereo not given)	-33.6%	28.2µM*	1.7%	0.9%
CCOC(=O)c1c(C)[nH]c2cc(Br)c(O)cc12	-10.1%[15.4 µM]	-1.5%	2.3%	-0.1%
Cc1ccc(-c2ccc(CCC(=O)O)n2Cc2ccco2)cc1	-1.4%	31.6µM*	1.1%	1.9%
SMILES	Eya2 phos inh	ClpP mod	USP2a inh	GALK inh
CCOc1ccc(NC(=O)C2CCN(S(=O)(=O)CC)CC2)cc1	1.6%	-0.8%	2.6%	-4.2%
CCCCCn1c(=O)c(Cc2ccccc2)c(O)c2ccccc21	2.6%	14.1µM*	4.5%	-0.7%
CCN(CC)CCN1C(=O)c2ccccc2NC1c1ccc(F)cc1 (stereo not given)	-21.4%	31.6µM*	0.4%	-1.5%
COc1cccc([C@@H]2Oc3ccc(OC)cc3C(=O)[C@H]2OC(=O)N[C@H](C)C2CCCCC2)c1	-8.8%	·	3.6%	·
O=C1c2ccccc2NC(c2ccc(Cl)cc2Cl)N1Cc1ccccc1 (stereo not given)	-3.5%	31.6µM*	-9.5%	1.4%
CCOc1ccc(S(=O)(=O)Nc2ccccc2C(=O)NCc2ccco2)cc1	19.3%	25.1µM*	-1.4%	0.6%
COc1ccc(OC)c(CNC(=O)c2ccc(-c3nc(CSc4ccccc4)c(C)o3)cc2)c1	·	17.8µM*	·	·
COc1cccc(N2CC(O)=C(c3nc4ccccc4c(=O)[nH]3)C2=N)c1	-8.5%	25.1µM*	5.4%	-2.2%
CCOC(=O)c1cnn2c(C(F)(F)F)cc(-c3ccco3)nc12	8.3%	31.6µM*	1.1%	5.0%
O=C(NC12CC3CC(CC(C3)C1)C2)c1ccc(-c2cccc(Cl)c2)o1	-24.0%	?	1.9%	1.9%
C=CCc1c(C)nc2c(C(=O)O)cnn2c1C	5.5%	31.6µM*	0.7%	0.0%
CC(=O)c1cc2c(cc1NC(=O)C1CN(C(C)=O)c3ccccc3O1)OCO2 (stereo not given)	0.6%	20µM*	-0.9%	·
ON=C1c2cc(OCCN3CCCCC3)ccc2-c2ccc(OCCN3CCCCC3)cc21	13.9%	-0.3%	2.8%	0.0%
CC(=O)/C(=C\Nc1ccc(OCc2ccccc2)cc1)c1ccccc1	4.3%	-3.0%	-0.7%	-2.8%
O=C(O)CCc1ccc(-c2ccccc2)n1CC(=O)O	-9.1%	31.6µM*	0.0%	-0.4%
CC(C)NCC(=O)NC12CC3CC(CC(C3)C1)C2	-1.2%	15.8µM*	-6.2%	2.2%
CCOc1ccc2ccccc2c1C1NC(=S)N(C)C(C)=C1C(=O)OC (stereo not given)	0.1%	8.91µM*	-1.2%	-1.7%
COc1cccc2c1C(=O)C[C@]1(CCCC[C@@H]1C)O2	6.2%	-19.6%	0.1%	·
COc1ccc(NC(=O)CSc2nc(SC)ns2)cc1	-6.0%	·	1.3%	5.3%
c1ccc2[nH]c(-c3ccnc4ccccc34)nc2c1	-3.5%	15.8µM*!	-6.8%	6.1%
CC(C)CNS(=O)(=O)c1ccc(NC(=O)Cn2nc(-c3ccc(F)cc3)ccc2=O)cc1	2.5%	28.2µM*	-5.4%	-3.7%
CCCNc1cc(C)c(C#N)c2nc3ccccc3n12	2.2%	2.82µM*	0.5%	0.0%
O=C(NCC1CCCO1)c1ccc(Br)s1 (stereo not given)	1.5%	-0.4%	1.7%	-2.9%
COc1ccccc1CCNC(=O)C1CCC(=O)N(Cc2ccccc2OC)C1 (stereo not given)	14.2%	-0.1%	0.1%	6.2%
Cc1c(C(=O)NCc2ccccc2)sc2nc[nH]c(=O)c12	·	-51.6%	·	·
SMILES	Eya2 phos inh	ClpP mod	USP2a inh	GALK inh
Cc1csc2nc(COc3ccccc3NC(=O)c3ccc(C(C)(C)C)cc3)cc(=O)n12	·	-2.9%	·	·
CC1CC(C)CN(C(=O)c2cc3c(=O)n4ccccc4nc3s2)C1 (stereo not given)	-2.4%	·	1.4%	5.9%
C=CCn1c(=NC(=O)c2sc3ccccc3c2Cl)sc2cc(S(N)(=O)=O)ccc21	8.3%	25.1µM*	0.2%	0.0%
CCCc1nnc(NC(=O)CN2CCN(C)CC2)s1	·	0.2%	·	4.0%
CN(CCc1ccccn1)C(=O)Nc1ccc(C(C)(C)C)cc1	5.3%	28.2µM*	-1.1%	-0.2%
COc1ccc(C(=O)NNC(=O)OC(C)(C)C)cc1	0.8%	0.8%	3.7%	0.7%
Cc1[nH]c2ccccc2c1Cc1n[nH]c(=S)o1	-11.5%	-6.8%	-1.6%	3.5%
CCOC(=O)c1c(-c2ccc(F)cc2)csc1/N=C/N(C)C	-26.1%	25.1µM*	3.3%	1.9%
COc1ccc(C2c3c(n(C)c4ccccc34)C(=O)N2CC(=O)Nc2ccc(C)cc2Cl)cc1 (stereo not given)	·	31.6µM*	·	·
COc1cccc2[nH]c3c(Cl)ncnc3c12	-7.9%	15.8µM*	3.3%	·
